Experimental data from article PMC12136788.
Changes are numbered by the printed parent chain. Whole data set: some 24,000 sequences, median “enrichment r” near 0.99, cut for the highest 2% near 3.7. Shown is part of a subset that was picked to be rich in the highest values.

T1: UNK ZnF1-3 (human, UniProt Q9C0B0 31-174)
T1 sequence: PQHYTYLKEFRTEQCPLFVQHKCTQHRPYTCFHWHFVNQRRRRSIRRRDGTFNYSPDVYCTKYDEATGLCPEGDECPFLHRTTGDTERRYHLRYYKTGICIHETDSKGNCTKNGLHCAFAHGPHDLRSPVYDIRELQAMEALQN

B1: 24817595_24818005_4380_CDS_ENSG00000090905_ENST00000315183|human|control|control (ssRNA)
RNA: GGGAGUUCUACAGUCCGACGAUCCUGAUGGAGUGGCUGCUGCUGAGAUGGUGGAGUCUGCUGCUUCACCAACAGGUUUGGAUCAAGUUGACGAGAUUGUUGCAUCAUUUGCUGCUGCACACUAAGAGGUCGACCCUGCUGGUCCAACAGAGGAUUGAGCAUCA
B2: chr10:33190432:33190433:-_ENSG00000150093_ENST00000302278|hu_mus|hu_hu_hu_mus_True|1_48 (ssRNA)
RNA: GGGAGUUCUACAGUCCGACGAUCUACAUUUUCCAAACCUGCAUGUGAAUAAAACCCUGGCCACAGAGCCCCAAAACUACCCUACUGUGACUAUGGAGCUGCUGCUGUGAGCUUGGUGUUGCAAAAUCCGCCUGAGUCAGUACUCAACAGAGGAUUGAGCAUCA
B3: 17505014_17509309_214_5pUTR_ENSMUSG00000019370_ENSMUST00000019514|mouse|control|control (ssRNA)
RNA: GGGAGUUCUACAGUCCGACGAUCCAUGGCGAGGCACCGGUAUCCGGAGCUCGGGGAUCGAGGUUACUCUGGCGGCGGCAGCAGCUGCAGCAGCUCGAGCUCCGCCGCGCGUCCGCGCCUCCACACUCUUUGCCCGCAGCGCGCCAACAGAGGAUUGAGCAUCA
B4: chr8:80553714:80553715:+_ENSG00000104435_ENST00000220876|hu_mus|motif|central (ssRNA)
RNA: GGGAGUUCUACAGUCCGACGAUCAGCCUCCAGCUUUUUCUGAAUCUCCUCCAGAGACAGGUCUUUCUUCUUUGGAGAAGCGGGAGUUCGUGGAGCUUCUGAGAUGGGAGAUGGUGGCUUCAAGAUCAGCUCAAAAGCCUGGCCCAACAGAGGAUUGAGCAUCA
B5: chr11:100577090:100577091:-_ENSMUSG00000019173_ENSMUST00000107364|mus_hu|motif|central (ssRNA)
RNA: GGGAGUUCUACAGUCCGACGAUCCUGCACUGACCCCACUGUCCCCAUAUACAAGGGUUGGGGGGCAAGAGCAUGUGGCGGCUCCCAGCAAGGGAAAAUGGGAGAGCAGUAGAAAGGGGAGGAAGUGGGAAGAGCAGAAGAUCACAACAGAGGAUUGAGCAUCA
B6: chr1:89687925:89687926:+_ENSMUSG00000026289_ENSMUST00000027512|mus_hu|FALSE|FALSE (ssRNA)
RNA: GGGAGUUCUACAGUCCGACGAUCCCAGGACAGGGCUGCAGGAGCCCAUGUGCUUCUUCUGAGGAGGGCACUGGGGUCCUCCCAGCCCUGAGAGCCCCGUCAGUACUGUGCCCACAGCACAGCUUUGCAUCCUUUGUCCACACUCAACAGAGGAUUGAGCAUCA
B7: chr3:33038425:33038426:-_ENSG00000170266_ENST00000307363|hu_mus|FALSE|FALSE (ssRNA)
RNA: GGGAGUUCUACAGUCCGACGAUCGGUGGGAGGUCAGGCAAGGCGGGGCUGCAAAGUCACCAGCAGGGUACACACAUUCCAGAAAUGUAGCUUCCAUUCUAGCACAACAAAGGUGAUCCGUGUAACCAGAGUAGAGCUGUGCUCCAACAGAGGAUUGAGCAUCA
B8: 105885974_105886094_2527_3pUTR_ENSG00000135966_ENST00000393359|human|control|control (ssRNA)
RNA: GGGAGUUCUACAGUCCGACGAUCCAGCAGCGUGUGAAAGAGUUGCUGGCGGUGGGGUGGGUCUCGGCCCUCGGAGCACCACAGGCAGUAGUCCUCGGCCGCUGCAAAGUCCUGCAGCUCGUGCACCAGGAUAUGCAGCGCCUUCAACAGAGGAUUGAGCAUCA
B9: chr10:112657927:112657928:+_ENSG00000150593_ENST00000280154|hu_hu|FALSE|FALSE (ssRNA)
RNA: GGGAGUUCUACAGUCCGACGAUCCAGAAAUGCCUUGUACCCAAAACAAGUGCUUAAAAAAAAAAAAAAAAAAAACUUGUGCUAACAACUCUUACAAUUCAGAUAUAUAUUUUUAUAACAUCUAAGACUGCAAGAGUUCUUAUACAACAGAGGAUUGAGCAUCA
B10: chr10:112657927:112657928:+_ENSG00000150593_ENST00000280154|hu_hu|motif|central (ssRNA)
RNA: B9 RNA with U82G, A83G
B11: chr17:65740002:65740003:+_ENSG00000130935_ENST00000581375|hu_hu|hu_hu_hu_mus_False|8_8 (ssRNA)
RNA: GGGAGUUCUACAGUCCGACGAUCAACAAAUCUUUCUUCCCUGGACGAACAGGAAGAUUCAUAUUAAAAAAAAUAUAUAUCCAUCAAGUUAGGUGUGGUGGCCACACCUUUACUCCCAGCACUUUGGGAAUAUAAUCUCUGAGUCAACAGAGGAUUGAGCAUCA
B12: chr11:30000241:30000242:-_ENSMUSG00000020315_ENSMUST00000011877|mus_hu|motif|central (ssRNA)
RNA: GGGAGUUCUACAGUCCGACGAUCUAUUUCCAACACAGCCUCACAAAAUUGAGGAACAGUUUAAAUACUGAGAUCGGAUCGGUAUAAUUUCAUUAAAAAAAAAAUCUGGCCUUCCCUCUGCACCUCAAACUUUUGUAACUUGGACAACAGAGGAUUGAGCAUCA
B13: chr11:30000241:30000242:-_ENSMUSG00000020315_ENSMUST00000011877|mus_hu|FALSE|FALSE (ssRNA)
RNA: B12 RNA with G75U, G76A, G80U, G81A
B14: chr18:77179482:77179483:+_ENSMUSG00000090000_ENSMUST00000026487|mus_mus|FALSE|FALSE (ssRNA)
RNA: GGGAGUUCUACAGUCCGACGAUCAAGUAUGCUCCAAUCCGGGAGUGCUCCUGCCUCUGAUAAUCUGAUCUACAAGUGCAACUACAAUUAAAAAAAAAAAAAAAUCAGAUAGAUAGAAACUCUGGUUUUAUUGUCAACUUUACUCAACAGAGGAUUGAGCAUCA
B15: chr21:44329077:44329078:+_ENSG00000160194_ENST00000354250|hu_hu|motif|central (ssRNA)
RNA: GGGAGUUCUACAGUCCGACGAUCCUCCCGGCCUGAGGAGGGCUGAGGCAUCCUGAAUUUUGAGAGUUCGAGGUUGAGGUCGGAGAAGGUGUACGUGCUGUAGUCAUGAUGCUGCAGGUUCUUGUAGGUAGUGUUGUCAAACGGCAACAGAGGAUUGAGCAUCA
B16: chr11:93905761:93905762:+_ENSMUSG00000020859_ENSMUST00000103168|mus_mus|FALSE|FALSE (ssRNA)
RNA: GGGAGUUCUACAGUCCGACGAUCCGCUGGCACCCCGGUAGAAAUAGAAAAGUGCACAAGCAGCAAAACAGAGAGAGAUACUAAGAUCGCAGAAUUAAUGACCACCGCCCCGCCAACAAAGCCAAACACAAACAGCAGCAUGCACAACAGAGGAUUGAGCAUCA
B17: chr2:115689366:115689367:-_ENSMUSG00000027210_ENSMUST00000074285|mus_mus|FALSE|FALSE (ssRNA)
RNA: GGGAGUUCUACAGUCCGACGAUCUCUUUGAAGAACAGUCCCCCAAAAUCAUAAUAAGAAUUGGCUUAUGAAGCACAAACUAUAAAGAUCUGUUUGAAACUAAAGGACACAUGGACGGGGGGAACAAAGGCCGGGCAUGAAAACCAACAGAGGAUUGAGCAUCA
B18: chr8:13019134:13019135:+_ENSMUSG00000031442_ENSMUST00000123811|mus_mus|FALSE|FALSE (ssRNA)
RNA: GGGAGUUCUACAGUCCGACGAUCUGGCUGACAGGGGCCUCCUGUUUCCAGAGAUCUCGGAGCACCAUCCCCUCCCAAACUAAGCAAGCCCAAGCAAAAAUAAAAAUUAAAAAUAAAAAAAAACCAAAAAACUUAGAGAUUUGCCAACAGAGGAUUGAGCAUCA
B19: chr8:13019134:13019135:+_ENSMUSG00000031442_ENSMUST00000123811|mus_mus|motif|central (ssRNA)
RNA: B18 RNA with U80G, A81G
B20: chr17:62500844:62500845:-_ENSG00000108654_ENST00000583239|hu_mus|motif|central (ssRNA)
RNA: GGGAGUUCUACAGUCCGACGAUCUUGAUAAAAAUUCUUCUCAAAUUUGGGCAGCUCAUCAAGAUUCCACUUCUUUUUAACGGGUUUCUCCCCAGGAUUUCCAAACUUCUUUCCAGAGAGGGGUCCUGUUCUACUCCCUCCAAACAACAGAGGAUUGAGCAUCA
B21: chr8:86519384:86519385:+_ENSMUSG00000005469_ENSMUST00000005606|mus_mus|FALSE|FALSE (ssRNA)
RNA: GGGAGUUCUACAGUCCGACGAUCUAAAUUAGAUGCAUGGAACUCUAGGGCCCUCUGGCUGUUCGAUCCAACCCUCCCACCCCCAACCGGAAAAAAAAUAGAAAGAAAAAGAAAAAAUGAAAGAGAACCCAAGGGGCACAAGCACAACAGAGGAUUGAGCAUCA
B22: chr5:116097646:116097647:+_ENSMUSG00000029518_ENSMUST00000031492|mus_mus|FALSE|FALSE (ssRNA)
RNA: GGGAGUUCUACAGUCCGACGAUCUAAAAAGCAUAAUUAGAAACUUUCAAUACAGAAAUAGUCCUAGCAAACCAUUUAAAAGUUGGUUGUUUGACAGGAGUUUCACAUCGGGCCCACCAGGGUACCAGUGUAGCCCUGAUUCUCCAACAGAGGAUUGAGCAUCA
B23: chr8:117868997:117868998:-_ENSG00000164754_ENST00000297338|hu_hu|motif|central (ssRNA)
RNA: GGGAGUUCUACAGUCCGACGAUCCACCCCUGCCUCAGAGAGGGCAGGGGGAUCAUCAAAGAUACCGCCAUCAUUAUUACGGAUAAGUUUGUCAUCUAAUAUUCCACCAUCAUUUCCUUCUCCAAAAUUAUCAUCCUUAUAUUGCAACAGAGGAUUGAGCAUCA
B24: chr1:225611761:225611762:-_ENSG00000143815_ENST00000272163|hu_mus|hu_hu_hu_mus_True|18_78 (ssRNA)
RNA: GGGAGUUCUACAGUCCGACGAUCCCAGGCCAUCGGCCUCUGACCACUUCACCCUCAGCAAAUUUCCUACUUGGCAUUUUCUAAAAUUAGUCUGGCCGCGCUCCGGCGGGAACUCCAGACGGCUCCCGACAGUCACCAGCAGCCCAACAGAGGAUUGAGCAUCA

Biological target: T1, UNK ZnF1-3
Assay: nsRBNS (natural sequence RNA bind-n-seq); RBNS binding buffer (assumed for nsRBNS): 25 mM Tris pH 7.5, 150 mM KCl, 3 mM MgCl2, 0.01% Triton X-100, 500 ug/ml BSA, 20 U/ml SUPERase-In, 4 C; UNK is unkempt and MSI1 is Musashi-1; names of the RNAs are library labels; protein concentration not given here; high values mean tight binding

B1 was tested. Which binding signal did it give?
Its binding signal is 0.736 enrichment R.

B2 was tested. Which binding signal did it give?
The binding signal was 1.02 enrichment R.

With B3 as the binder, how does the binding signal read?
Its binding signal is 0.975 enrichment R.

With B4 as the binder, how does the binding signal read?
Its binding signal is 1.22 enrichment R.

B5 was tested. Which binding signal did it give?
Its binding signal is 1.93 enrichment R.

How did the binding signal turn out when B6 was run?
Its binding signal is 0.419 enrichment R.

B7 was tested. Which binding signal did it give?
The binding signal was 1.42 enrichment R.

With B8 as the binder, how does the binding signal read?
Its binding signal is 0.509 enrichment R.

With B9 as the binder, how does the binding signal read?
The binding signal was 3.61 enrichment R.

Which binding signal does the source give for B10 here?
Its binding signal is 4.04 enrichment R.

With B11 as the binder, how does the binding signal read?
The binding signal was 1.12 enrichment R.

Which binding signal does the source give for B12 here?
The binding signal was 3.58 enrichment R.

How did the binding signal turn out when B13 was run?
The binding signal was 4.16 enrichment R.

For B14, which binding signal is on record?
Its binding signal is 2.98 enrichment R.

Which binding signal does the source give for B15 here?
Its binding signal is 1.5 enrichment R.

For B16, which binding signal is on record?
Its binding signal is 2.57 enrichment R.

With B17 as the binder, how does the binding signal read?
The binding signal was 2.13 enrichment R.

With B18 as the binder, how does the binding signal read?
Its binding signal is 21.6 enrichment R.

Which binding signal does the source give for B19 here?
The binding signal was 14.4 enrichment R.

With B20 as the binder, how does the binding signal read?
Its binding signal is 1.28 enrichment R.

Which binding signal does the source give for B21 here?
The binding signal was 6.04 enrichment R.

With B22 as the binder, how does the binding signal read?
The binding signal was 0.472 enrichment R.

For B23, which binding signal is on record?
The binding signal was 1.12 enrichment R.

Which binding signal does the source give for B24 here?
Its binding signal is 1.27 enrichment R.
